Assay outcomes: PubChem BioAssay, National Center for Advancing Translational Sciences (NCATS)
Giardia kill: kills Giardia lamblia | Giardia lamblia trophozoite viability | activity change, % at 7.66 µM, hits read low | actives 0.15% (n = 340,000); in the data active means activity change below about -80%; inconclusive means between about -30% and that limit;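 further: parasites exposed to compound for two days anaerobically before the ATP read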
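Media and compound were dispensed first, then trophozoites at 100 cells/well; plates sat 48 hrs at 37 deg C without oxygen before ATP luminescence reagent was added and read after 15-30 min at room temperature.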
Chronic BCR inh: blocks chronic active B-cell receptor signaling. Potency, µM (top dose mostly 46.1 µM), usual class: inhibitors. AID 493014. ABC-DLBCL IkBa-CBG/CBR reporter, luminescence ratio, 4 h. actives 0.05% (n = 340,000); active means well fitted inhibition curve with a large enough effect in the signal ratio, with a control signal flat, not every such curve was filed as active; inconclusive means small, poorly fitted or top-dose-only effect, or effect the other way, or a change in a side signal; the % refers to the signal ratio
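Compounds up to 46 uM were incubated four hours with TMD8 cells whose green CBG68 luciferase is fused to IkappaBalpha; red CBR luminescence normalised the signal, and concentration-effect curves were fitted to fusion, red and ratio data.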
RORg inh: inhibitors of mouse ROR gamma transcriptional activity. Potency, µM (highest dose often 53.6 µM), usual class: inhibitors. Drosophila S2 Gal4-RORgamma UAS-luciferase reporter, 20 h. AID 2551. actives 5.4% (n = 310,000); further: nearly all actives have a fitted effect of over 60% in size
Target sequence (P51450 whole entry, looked up, the tested form may be a part): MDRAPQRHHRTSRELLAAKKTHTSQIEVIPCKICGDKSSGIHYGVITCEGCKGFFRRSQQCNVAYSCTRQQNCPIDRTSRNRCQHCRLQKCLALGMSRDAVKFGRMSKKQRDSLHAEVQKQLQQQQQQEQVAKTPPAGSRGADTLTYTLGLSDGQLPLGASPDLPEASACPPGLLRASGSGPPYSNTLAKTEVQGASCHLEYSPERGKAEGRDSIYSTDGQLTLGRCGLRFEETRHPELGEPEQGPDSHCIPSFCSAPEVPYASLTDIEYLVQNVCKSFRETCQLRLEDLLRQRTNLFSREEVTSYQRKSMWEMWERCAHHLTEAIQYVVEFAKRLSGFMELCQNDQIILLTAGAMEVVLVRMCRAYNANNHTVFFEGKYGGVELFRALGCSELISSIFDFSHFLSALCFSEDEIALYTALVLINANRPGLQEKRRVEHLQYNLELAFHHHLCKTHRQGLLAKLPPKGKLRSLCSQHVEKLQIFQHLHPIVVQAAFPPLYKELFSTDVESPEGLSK
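Luminescence from a UAS-regulated Photinus luciferase reporter in stably transfected Drosophila Schneider cells is measured; decreased signal marks ROR gamma inhibition. Fusion expression is induced by 700 uM copper sulfate for 20 hr.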
VP16 counter: inhibits Gal4-VP16 luciferase reporter, ROR gamma counter-screen; Drosophila S2 Gal4-VP16 UAS-luciferase, luminescence, 20 h; actives 3.5% (n = 310,000); Potency, µM (highest dose often 53.6 µM), usual class: inhibitors;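 further: Gal4-VP16 expression switched on by copper sulfate through the metallothionein promoter; nearly all actives have a fitted effect of over 50% in size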
MCF10A rerep: induces DNA re-replication in MCF 10a normal breast cells; MCF 10A DNA re-replication, Hoechst nuclear intensity, 48 h; Potency, µM (top dose mostly 46.1 µM), most hits filed as activators; actives 2.9% (n = 350,000); AID 624296; further: nearly all actives have a fitted effect of over 50% in size
SW480 rerep: DNA re-replication induction in SW480 cells; SW480 DNA re-replication, Hoechst DNA content imaging, 48 h; Potency, µM (highest dose often 46.1 µM), actives largely listed as activators; actives 1.8% (n = 340,000); further: nearly all actives have a fitted effect of over 55% in size
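Per well, 250 cells were exposed to pinned compound for 48 hr. Nuclear DNA was visualised with Hoechst (40 min, 37 C) and total object intensity recorded by fluorescence scanning.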
Each line names hits and unclear results; the compound was inactive in the other large screens. Hits are enriched below; roughly 8.3% of the tested compounds scored in any of these assays. Unless noted, the call rests on the fitted dose curve; in most records, active means well fitted curve in the direction sought with a large enough effect; inconclusive means small, poorly fitted or top-dose-only effect, or another doubt; inactive means no such curve, though single readings can be large; an effect the other way counts as inactive or inconclusive.

CS(=O)(=O)N1CCC(C(=O)Nc2ccccc2)CC1	Chronic BCR inh inconclusive
COC(=O)c1ccc2c(=O)n(Cc3ccc(C(=O)NCCCN4CCOCC4)cc3)c(=S)[nH]c2c1	Chronic BCR inh inconclusive, SW480 rerep inconclusive
COc1ccc(-c2coc3cc4oc(=O)c5ccccc5c4cc23)cc1F	Chronic BCR inh inconclusive, MCF10A rerep inconclusive, SW480 rerep 2.51µM
CC(=O)c1c(N)[nH]c(-c2ccccc2)nc1=S	RORg inh 0.316µM, VP16 counter 0.794µM
CCCCn1nnc(NC(=S)NC(=O)c2cccs2)n1	Chronic BCR inh inconclusive, RORg inh 1.12µM, VP16 counter 1µM, SW480 rerep 18.4µM
S=c1[nH]nc(-c2ccc(Cl)cc2)n1-c1cccnc1	none
CC[C@@]1(O)CC2CN(CCc3c([nH]c4ccccc34)[C@](C(=O)OC)(c3cc4c(cc3OC)N(C)C3[C@@](O)(C(=O)OC)C(OC(C)=O)[C@]5(CC)C=CCN6CC[C@@]43C65)C2)C1 (some centres undefined)	MCF10A rerep inconclusive, SW480 rerep 0.67µM (no result: Giardia kill, Chronic BCR inh)
COc1ccc(OC)c(C(C)NC(=S)NC2CCCCC2)c1 (centres undefined)	RORg inh 4µM, VP16 counter 4µM
Cc1cc2c(cc1C)NC(CC(=O)NCc1ccccc1)C(=O)N2 (centres undefined)	MCF10A rerep 14.1µM, SW480 rerep inconclusive
O=C1C(Nc2ccc(O)cc2)=C/C(=N/S(=O)(=O)c2cccs2)c2ccccc21	Chronic BCR inh inconclusive, RORg inh 11.2µM, VP16 counter 12.6µM, MCF10A rerep inconclusive, SW480 rerep 5.17µM
COc1ccc(CCNCc2ccc(-c3ccccc3)cc2)cc1OC	MCF10A rerep 23.1µM, SW480 rerep inconclusive (no result: Chronic BCR inh, RORg inh, VP16 counter)
CCOC(=O)/C(C#N)=C1/C=C(C)NC(c2ccccc2O)=N1	Chronic BCR inh inconclusive, RORg inh inconclusive, VP16 counter inconclusive, MCF10A rerep 6.5µM
COCc1ccc(C(=O)N2CCCCC2C(=O)Nc2ccc(-n3nc(C)cc3C)cc2)o1 (centres undefined)	none
CCOC(=O)c1nnn(CC(=O)N2N=C(c3ccccc3)CC2c2ccccc2)c1C(=O)OCC (centres undefined)	RORg inh 12.6µM
CCOc1ccc(C2Sc3ccccc3NC3=C2C(=O)OC3)cc1 (centres undefined)	Chronic BCR inh inconclusive, SW480 rerep inconclusive
O=C(CS(=O)c1ccc(C(F)(F)F)cc1[N+](=O)[O-])Oc1ccccc1 (centres undefined)	Chronic BCR inh inconclusive, MCF10A rerep 7.3µM, SW480 rerep inconclusive
CCOC(=O)c1c(C)nc(C)c(C(=O)OCC)c1-c1ccc(O)c(OC)c1	MCF10A rerep inconclusive, SW480 rerep 3.7µM
CC(=O)c1ccc(NC(=O)Nc2cccc(Cl)c2)cc1	Chronic BCR inh inconclusive, RORg inh inconclusive, MCF10A rerep inconclusive
Nc1nn2cc(-c3ccccc3)nc2c2ccccc12	Chronic BCR inh inconclusive
O=C(Cn1cc(/C=C\[N+](=O)[O-])c2ccccc21)Nc1ccccc1	Chronic BCR inh inconclusive, RORg inh inconclusive, VP16 counter inconclusive, MCF10A rerep 8.2µM, SW480 rerep inconclusive
CCOC(=O)C1CCN(C2=NC(=O)/C(=C/c3ccc(Cl)cc3)S2)CC1	Chronic BCR inh inconclusive
Fc1ccc(NC(=S)NC2CCCCC2)c(F)c1F	RORg inh 8.91µM, VP16 counter 7.08µM
C=CCn1c(-c2sccc2C)n[nH]c1=S	RORg inh 10µM, VP16 counter inconclusive
COc1ccc(CNC(=O)CCC2N=C3c4ccccc4N=C(SCC(=O)NCC4CCCO4)N3C2=O)cc1 (centres undefined)	none
O=C(O)c1cc(Cl)ccc1-c1ccc(/C=C/c2cc(C(F)(F)F)[nH]c(=O)n2)o1	MCF10A rerep 18µM, SW480 rerep inconclusive
Oc1c(Cl)cc(Cl)cc1/C=N/c1nccs1	Chronic BCR inh inconclusive, RORg inh 13µM, VP16 counter inconclusive, MCF10A rerep 15µM
Nc1cccc(-n2nncc2-c2ccc(Cl)cc2)c1	none (no result: Giardia kill, MCF10A rerep, SW480 rerep)
S=C(Nc1ccc(Cl)cc1Cl)NC1CCCCC1	Chronic BCR inh inconclusive, RORg inh inconclusive, VP16 counter 0.891µM
O=Cc1cc(-c2ccccc2)[nH]c1-c1ccccc1	MCF10A rerep 6.5µM
O=C1/C(=C/C=C/c2ccco2)SC(=S)N1c1ccc(O)cc1	none
CC(NC(=O)COc1ccc(N(C)S(=O)(=O)c2ccccc2)cc1)c1ccccc1 (centres undefined)	none
O=C(O)c1cccc(CN2C(=O)S/C(=C/c3cccc([N+](=O)[O-])c3)C2=O)c1	Chronic BCR inh inconclusive, RORg inh 5.62µM, VP16 counter 7.08µM, MCF10A rerep inconclusive, SW480 rerep inconclusive
CCn1c(SCC(=O)NCc2ccccc2)nc2nc3c(cc2c1=O)CCCC3	none
CCN1c2ccccc2NC2C1C(C(C)=O)C(=O)N2c1ccc(Cl)cc1 (centres undefined)	Chronic BCR inh inconclusive, MCF10A rerep 2.9µM, SW480 rerep 4.6µM
COc1ccc(OC)c(-c2csc(NC(=O)c3ccc(F)cc3)n2)c1	RORg inh 11µM, VP16 counter 10µM, MCF10A rerep 6.5µM, SW480 rerep inconclusive
C=C(C(=O)c1ccccc1)C(NC(C)(C)C)c1ccccc1 (centres undefined)	MCF10A rerep 1.8µM, SW480 rerep 2.9µM (no result: Chronic BCR inh, RORg inh, VP16 counter)
Cc1nnc(N/N=C/c2ccco2)n1N	RORg inh 11µM, VP16 counter 13µM
COc1ccccc1NC(=S)NC1CCCCC1	RORg inh 4.5µM, VP16 counter 20µM
OC[C@@H]1[C@@H](c2ccc(F)cc2)C(c2ccccc2)=NN1c1ccccc1	VP16 counter inconclusive, MCF10A rerep inconclusive, SW480 rerep 18.4µM
COC(=O)C(C(=O)OC)C(CC(=O)c1ccc(C)cc1)c1cc(OC)c(OC)c(OC)c1 (centres undefined)	MCF10A rerep inconclusive
CN(C)CCNC(=S)Nc1ccccc1Cl	none
C/C(=N\NC(=O)c1cc(-c2cccnc2)nc2ccccc12)c1ccc(O)cc1O	RORg inh 0.63µM, VP16 counter 0.56µM, MCF10A rerep inconclusive, SW480 rerep inconclusive
Cn1c(SCC(=O)NCc2ccccc2)nc2c([nH]c3ccccc32)c1=O	none (no result: Giardia kill, MCF10A rerep, SW480 rerep)
Cc1ccc(CNC(=O)C(=O)NCC(c2cccs2)S(=O)(=O)c2ccc(C)cc2)cc1 (centres undefined)	none (no result: Giardia kill, RORg inh, VP16 counter, MCF10A rerep, SW480 rerep)
CC1=C(C(=O)OCc2ccccc2)C(c2ccc(N3CCOCC3)cc2)NC(=O)N1 (centres undefined)	MCF10A rerep inconclusive
O=C(N/N=C/c1cccc(C(F)(F)F)c1)c1ccccc1O	Chronic BCR inh inconclusive, RORg inh 10µM, VP16 counter inconclusive
